# PubChem BioAssay (Tox21)
# Several values for one entry are separate records, joined by “and”; a condition that tells them apart may be missing. Equal entries are not always repeated. Unmarked numbers belong to inactive results. Results filed as inconclusive are left out. Entries that show only a call come without a potency. Activity calls are given as the source filed them. The call rests on the fitted dose curve.
# Biological target: Acetylcholinesterase (Homo sapiens) (UniProt P22303)
# Experiment: Acetylcholinesterase (AChE) small molecule antagonists: enzyme-based qHTS assay (AID 1347397); further: nearly all actives have a fitted effect of over 55% in size
# Settings: Potency: AChE enzyme activity inhibition; outcome: AChE enzyme activity inhibition; series mostly up to 115 µM
# How it was run: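 Recombinant human AChE (50 mU/mL) preincubated with compound 30 min at room temperature; acetylthiocholine plus DTNB then added, and thiocholine formation read colorimetrically after 10 min at room temperature. DMSO served as vehicle control.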
# Potency means the concentration at half of the fitted maximal effect.
# Sequence of Acetylcholinesterase (Homo sapiens) (P22303 whole entry, looked up): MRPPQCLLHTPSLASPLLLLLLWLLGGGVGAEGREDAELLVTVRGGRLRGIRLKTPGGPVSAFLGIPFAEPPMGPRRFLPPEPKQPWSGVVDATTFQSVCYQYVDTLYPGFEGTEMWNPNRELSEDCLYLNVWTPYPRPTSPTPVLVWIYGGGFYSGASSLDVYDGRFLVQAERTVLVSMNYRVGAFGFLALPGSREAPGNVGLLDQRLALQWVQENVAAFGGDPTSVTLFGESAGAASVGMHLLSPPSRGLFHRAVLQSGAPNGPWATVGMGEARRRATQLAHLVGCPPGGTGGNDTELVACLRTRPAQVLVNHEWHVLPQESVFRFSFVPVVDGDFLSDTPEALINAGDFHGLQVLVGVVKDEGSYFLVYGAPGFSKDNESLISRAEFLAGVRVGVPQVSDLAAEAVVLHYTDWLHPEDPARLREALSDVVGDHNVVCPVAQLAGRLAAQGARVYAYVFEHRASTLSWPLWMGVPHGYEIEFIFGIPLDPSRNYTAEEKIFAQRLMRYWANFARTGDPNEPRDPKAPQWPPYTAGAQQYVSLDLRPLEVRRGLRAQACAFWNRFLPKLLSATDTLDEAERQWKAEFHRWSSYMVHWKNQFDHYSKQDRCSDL
Compound,Potency,outcome,"activity change, negative = inhibition"
O=C(/C=C/c1ccccc1)OCCc1ccccc1,inactive,–,–
NC(=O)c1ccc(N)cc1,inactive,–,–
[Cl][Pt-2]([Cl])([Cl])[Cl],17.9 µM (active),–,–
CCCCCCC1(C)CCC(=O)O1 (stereo not given),inactive,–,–
CC(=O)OCC(CCn1cnc2cnc(N)nc21)COC(C)=O,inactive,–,–
CCCCNc1ccc(C(=O)OCCN(CC)CC)cc1,30.9 µM (active),–,–
C=C(C)C(=O)OCCC(F)(F)C(F)(F)C(F)(F)C(F)(F)C(F)(F)C(F)(F)F,inactive,–,–
CCOC(=O)[C@H](CCc1ccccc1)N[C@H]1CS[C@H](c2cccs2)CN(CC(=O)O)C1=O,inactive,–,–
COc1cccc(OC)c1C(=O)O,inactive,–,–
C=CC(=O)O,inactive,–,–
[K+],inactive,–,–
Cc1c(C)c([N+](=O)[O-])c(C(C)(C)C)c([N+](=O)[O-])c1C,inactive,–,–
CO/N=C1\CN(c2nc3c(cc2F)c(=O)c(C(=O)O)cn3C2CC2)CC1CN (stereo not given),–,inactive,–
Cc1ccc(O)c([C@H](CCN(C(C)C)C(C)C)c2ccccc2)c1,inactive,–,–
CC1=C(CC=O)C(C)(C)CCC1,inactive,–,–
CCCCCCCCCCCCCC[P+](CCCC)(CCCC)CCCC,31.6 µM (active) and 39.9 µM (active),–,–
CCN1CCC[C@H]1CNC(=O)c1cc(S(N)(=O)=O)ccc1OC,inactive,–,–
CCCCCCOc1ccccc1C(N)=O,inactive,–,–
O=C(OCC(O)CO)c1ccccc1Nc1ccnc2cc(Cl)ccc12 (stereo not given),inactive,–,–
CCN1CCCC1CNC(=O)c1cc(S(=O)(=O)CC)c(N)cc1OC (stereo not given),15.5 µM (active),–,–

Compound,Potency,outcome,"activity change, negative = inhibition"
COc1cc2nc(N3CCN(C(=O)c4ccco4)CC3)nc(N)c2cc1OC,–,–,-11.6% [at 23.6 µM]
CCCOC(=O)c1c(Cl)c(Cl)c(Cl)c(Cl)c1C(=O)OCCC,inactive,–,–
CCOC(=O)C(C)Oc1ccc(Oc2nc3ccc(Cl)cc3o2)cc1 (stereo not given),inactive,–,–
CCO[Si](CCCSSSSCCC[Si](OCC)(OCC)OCC)(OCC)OCC,inactive,–,–
COc1cccc2c1C(=O)c1c(O)c3c(c(O)c1C2=O)C[C@@](O)(C(=O)CO)C[C@@H]3O[C@H]1C[C@H](N)[C@H](O[C@@H]2CCCCO2)[C@H](C)O1,inactive,–,–
O=C(OOC(=O)c1ccccc1)c1ccccc1,inactive,–,–
CCCCCCCCCCCCCCCCCC[N+](C)(C)Cc1ccccc1,28.5 µM (active),–,–
NC(N)=NN=C(/C=C/c1ccc([N+](=O)[O-])o1)/C=C/c1ccc([N+](=O)[O-])o1,inactive,–,–
CCOC(=O)C1CC(=O)C(=C(O)C2CC2)C(=O)C1 (stereo not given),inactive,–,–
N=C(N)c1ccc(OCCCOc2ccc(C(=N)N)cc2)cc1,inactive,–,–
CN(C)CCC[C@@]1(c2ccc(F)cc2)OCc2cc(C#N)ccc21,inactive,–,–
CCC1=C(C)CN(C(=O)NCCc2ccc(S(=O)(=O)NC(=O)NC3CCC(C)CC3)cc2)C1=O (stereo not given),inactive,–,–
CCCCCCCCCCCC[N+](C)(C)CCCCCCCCCCCC,28.3 µM (active),–,–
CCOC(=O)[C@H](CCc1ccccc1)N[C@@H](C)C(=O)N1[C@H](C(=O)O)C[C@@H]2CCC[C@@H]21,inactive,–,–
CC(=O)CC(N)=O,inactive,–,–
C=CN1CCCCCC1=O,inactive,–,–
Cc1ccc(C(=O)C(C)CN2CCCCC2)cc1 (stereo not given),inactive,–,–
CCCCCCOC(=O)c1ccccc1O,inactive,–,–
Cn1c(N)c(N=O)c(=O)n(C)c1=O,inactive,–,–
CCOc1ccc2[nH]cc(C(=O)NCc3ccccc3)c(=O)c2n1,inactive,–,–

# Biological target: Acetylcholinesterase (Homo sapiens) (UniProt P22303)
# Experiment: Acetylcholinesterase (AChE) small molecule antagonists: fluorescence cell-based qHTS assay (AID 1347398); further: nearly all actives have a fitted effect of over 50% in size
# Settings: SH-SY5Y cells; Potency: AChE activity; outcome: AChE activity; series mostly up to 115 µM
# How it was run: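 SH-SY5Y cells (2000/well), attached overnight, incubated with compound 30 min at 37 C. Acetylthiocholine plus Thiolite Green then added for 40 min at room temperature. Thiocholine fluorescence (Ex/Em 490/520 nm) reports cellular AChE activity.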
Compound,Potency,"activity change, negative = inhibition"
O=C(/C=C/c1ccccc1)OCCc1ccccc1,inactive,–
NC(=O)c1ccc(N)cc1,inactive,–
[Cl][Pt-2]([Cl])([Cl])[Cl],35.7 µM (active),–
CCCCCCC1(C)CCC(=O)O1 (stereo not given),inactive,–
CC(=O)OCC(CCn1cnc2cnc(N)nc21)COC(C)=O,inactive,–
CCCCNc1ccc(C(=O)OCCN(CC)CC)cc1,2.45 µM (active),–
C=C(C)C(=O)OCCC(F)(F)C(F)(F)C(F)(F)C(F)(F)C(F)(F)C(F)(F)F,inactive,–
CCOC(=O)[C@H](CCc1ccccc1)N[C@H]1CS[C@H](c2cccs2)CN(CC(=O)O)C1=O,inactive,–
COc1cccc(OC)c1C(=O)O,inactive,–
C=CC(=O)O,inactive,–
[K+],inactive,–
Cc1c(C)c([N+](=O)[O-])c(C(C)(C)C)c([N+](=O)[O-])c1C,inactive,–
CC1=C(CC=O)C(C)(C)CCC1,inactive,–
CCCCCCCCCCCCCC[P+](CCCC)(CCCC)CCCC,35.4 µM (active) and 63.3 µM (active),–
CCN1CCC[C@H]1CNC(=O)c1cc(S(N)(=O)=O)ccc1OC,inactive,–
CCCCCCOc1ccccc1C(N)=O,inactive,–
CCN1CCCC1CNC(=O)c1cc(S(=O)(=O)CC)c(N)cc1OC (stereo not given),13.8 µM (active),–
COc1cc2nc(N3CCN(C(=O)c4ccco4)CC3)nc(N)c2cc1OC,–,-22.9% [at 23.8 µM]

Compound,Potency,"activity change, negative = inhibition"
CCCOC(=O)c1c(Cl)c(Cl)c(Cl)c(Cl)c1C(=O)OCCC,inactive,–
CCOC(=O)C(C)Oc1ccc(Oc2nc3ccc(Cl)cc3o2)cc1 (stereo not given),inactive,–
CCO[Si](CCCSSSSCCC[Si](OCC)(OCC)OCC)(OCC)OCC,inactive,–
COc1cccc2c1C(=O)c1c(O)c3c(c(O)c1C2=O)C[C@@](O)(C(=O)CO)C[C@@H]3O[C@H]1C[C@H](N)[C@H](O[C@@H]2CCCCO2)[C@H](C)O1,inactive,–
O=C(OOC(=O)c1ccccc1)c1ccccc1,inactive,–
CCCCCCCCCCCCCCCCCC[N+](C)(C)Cc1ccccc1,71.7 µM (active),–
NC(N)=NN=C(/C=C/c1ccc([N+](=O)[O-])o1)/C=C/c1ccc([N+](=O)[O-])o1,inactive,–
CCOC(=O)C1CC(=O)C(=C(O)C2CC2)C(=O)C1 (stereo not given),inactive,–
N=C(N)c1ccc(OCCCOc2ccc(C(=N)N)cc2)cc1,inactive,–
CCC1=C(C)CN(C(=O)NCCc2ccc(S(=O)(=O)NC(=O)NC3CCC(C)CC3)cc2)C1=O (stereo not given),inactive,–
CCCCCCCCCCCC[N+](C)(C)CCCCCCCCCCCC,63.3 µM (active),–
CCOC(=O)[C@H](CCc1ccccc1)N[C@@H](C)C(=O)N1[C@H](C(=O)O)C[C@@H]2CCC[C@@H]21,inactive,–
CC(=O)CC(N)=O,inactive,–
C=CN1CCCCCC1=O,inactive,–
CCCCCCOC(=O)c1ccccc1O,inactive,–
Cn1c(N)c(N=O)c(=O)n(C)c1=O,inactive,–
CCOc1ccc2[nH]cc(C(=O)NCc3ccccc3)c(=O)c2n1,inactive,–
